# Source: PubChem BioAssay (Tox21)
# Values without a mark were called inactive. Results filed as inconclusive are left out. A call without a number means that no potency is given here. Calls of active or inactive are those of the source. Unless noted, the call rests on the fitted dose curve.
# How the values were obtained:
# [1] = Nuclear factor erythroid 2-related factor 2/antioxidant responsive element (Nrf2/ARE) small molecule agonists: qHTS cell viability counter screen in human keratinocytes (AID 1919968; active means well fitted curve in the direction sought with a large enough effect in the repeat runs; an effect the other way counts as inactive or inconclusive; further: nearly all actives have a fitted effect of over 55% in size)
# Procedure, shortened: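 Seed 1,500 KeratinoSens cells per well, then incubate 5 h at 37 C/5% CO2. Add compounds in DMSO and incubate 23 h. Add CellTiter-Fluor, wait 1 h and read fluorescence.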
# [2] = Nuclear factor erythroid 2-related factor 2/antioxidant responsive element (Nrf2/ARE) small molecule agonists: luciferase reporter gene qHTS assay in human keratinocytes (AID 1919969); further: nearly all actives have a fitted effect of over 35% in size
# [3] = molecular target: Gonadotropin-releasing hormone receptor (Homo sapiens) (UniProt P30968); assay: Human gonadotropin-releasing hormone receptor (GnRHR) small molecule agonists, calcium flux assay in GnRHR-HEK293 cells (AID 1920063); further: nearly all actives have a fitted effect of over 35% in size
# Gonadotropin-releasing hormone receptor (Homo sapiens), sequence (P30968 whole entry, looked up): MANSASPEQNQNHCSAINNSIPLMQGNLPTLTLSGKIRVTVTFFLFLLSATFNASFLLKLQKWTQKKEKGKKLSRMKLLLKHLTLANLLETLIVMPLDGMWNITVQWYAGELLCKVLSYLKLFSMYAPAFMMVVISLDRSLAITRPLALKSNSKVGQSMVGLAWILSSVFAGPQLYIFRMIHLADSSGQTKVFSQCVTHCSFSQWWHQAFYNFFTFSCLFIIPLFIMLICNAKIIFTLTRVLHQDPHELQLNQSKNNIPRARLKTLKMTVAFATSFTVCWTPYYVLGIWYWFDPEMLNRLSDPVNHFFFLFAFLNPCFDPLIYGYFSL
# Procedure, shortened: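 Cells: HEK293 stably expressing human GnRHR. Steps: overnight (18 h) culture, 1 h calcium dye loading at 37 C, compound addition, kinetic fluorescence read at 480/540 nm. Each compound tested at 15 concentrations in triplicate.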
# [4] = molecular target: KiSS-1 receptor (Homo sapiens) (UniProt Q969F8); assay: Human kisspeptin (KISS1R) small molecule agonists, calcium flux assay in KISS1R-HEK293 cells (AID 1920064; active means well fitted curve in the direction sought with a large enough effect in the repeat runs; an effect the other way counts as inactive or inconclusive)
# KiSS-1 receptor (Homo sapiens), sequence (Q969F8 whole entry, looked up): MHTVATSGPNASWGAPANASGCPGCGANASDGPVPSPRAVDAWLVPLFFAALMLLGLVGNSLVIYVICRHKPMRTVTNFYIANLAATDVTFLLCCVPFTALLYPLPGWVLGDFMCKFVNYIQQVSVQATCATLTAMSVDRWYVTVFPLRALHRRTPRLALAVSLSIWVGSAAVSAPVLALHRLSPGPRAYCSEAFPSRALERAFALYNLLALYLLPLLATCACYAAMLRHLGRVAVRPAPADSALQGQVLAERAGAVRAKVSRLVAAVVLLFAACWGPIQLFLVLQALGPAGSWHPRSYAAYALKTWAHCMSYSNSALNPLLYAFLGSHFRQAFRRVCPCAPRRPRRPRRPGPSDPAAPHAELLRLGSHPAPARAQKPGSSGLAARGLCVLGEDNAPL
# Procedure, shortened: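 Cells plated and incubated 18 h; dye added, 1 h at 37 C; compounds in DMSO pinned in; signal read at 480/540 nm every second for 3 min. Each compound tested at 15 concentrations in triplicate.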
# [5] = G protein-coupled receptor (GPCR) small molecule agonists, calcium flux assay: HEK293 wild type cell line counter screen (AID 1920065)
# Procedure, shortened: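 Counter-screen of the Tox21 10K library for non-specific calcium release: dye-loaded cells received compounds in DMSO and were monitored by kinetic fluorescence (480/540 nm, 3 min). Fifteen concentrations, run in triplicate.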
# [6] = p53 small molecule agonists, cell-based qHTS assay with human liver microsomes (AID 1963577);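 further: p53 response element beta-lactamase reporter cells with liver microsomes plus NADPH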
# Procedure, shortened: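 Steps: plate p53RE-bla cells, incubate 5 h at 37 C; add compound in DMSO; add microsomes (0.5 mg/mL final) and NADPH (0.5 mg/mL final); incubate 16 h at 37 C; add LiveBLAzer, 2 h RT; read fluorescence.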
# [7] = p53 small molecule agonists, cell-based qHTS assay with rat liver microsomes (AID 1963578)
# Procedure, shortened: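 Metabolic activation is supplied by rat liver microsomes with NADPH (each 0.5 mg/mL final). p53RE-bla cells incubate with compound 16 h at 37 C; reporter activity is measured by LiveBLAzer fluorescence.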
# [8] = p53 small molecule agonists, cell-based qHTS assay with human liver microsomes: qHTS cell viability counter screen (AID 1963579); further: nearly all actives have a fitted effect of over 45% in size
# Procedure, shortened: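 After the 460/530 nm beta-lactamase read, CellTiter-Glo was added to the same wells and luminescence measured after 30 min at room temperature, giving viability of p53RE-bla cells treated 16 h with compounds plus microsomes and NADPH.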
# [9] = p53 small molecule agonists, cell-based qHTS assay with rat liver microsomes: qHTS cell viability counter screen (AID 1963580); further: nearly all actives have a fitted effect of over 45% in size
# Procedure, shortened: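 p53RE-bla HCT-116 cells were exposed 16 h at 37 C to compounds with rat liver microsomes (0.5 mg/mL) and NADPH (0.5 mg/mL). Viability was measured in the same wells as ATP content by CellTiter-Glo luminescence.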
# [10] = p53 small molecule agonists, cell-based qHTS assay: qHTS cell viability counter screen (AID 1963581); further: nearly all actives have a fitted effect of over 45% in size
# Procedure, shortened: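 Cells: HCT-116 with p53 response element-driven beta-lactamase. Treatment: 16 h, 37 C, compounds in DMSO. Read: CellTiter-Glo luminescence after 30 min RT.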
# [11] = p53 small molecule agonists, cell-based qHTS assay (AID 1963582; active means well fitted activation curve with a large enough effect in the signal ratio in the repeat runs, not every such curve was filed as active; the % refers to the signal ratio)
# Procedure, shortened: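 Quantitative HTS in p53RE-bla cells: after a 5 h settling period, compounds delivered in DMSO were left on cells for 16 h at 37 C, and reporter induction was measured as fluorescence following 2 h substrate loading.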
# [12] = molecular target: 5-hydroxytryptamine receptor 2A (Homo sapiens) (UniProt P28223); assay: 5-hydroxytryptamine receptor 2A (HTR2A) small molecule agonists, cell-based qHTS assay (AID 1963587); further: nearly all actives have a fitted effect of over 30% in size; further: potency means the concentration at half of the fitted maximal effect
# 5-hydroxytryptamine receptor 2A (Homo sapiens), sequence (P28223 whole entry, looked up): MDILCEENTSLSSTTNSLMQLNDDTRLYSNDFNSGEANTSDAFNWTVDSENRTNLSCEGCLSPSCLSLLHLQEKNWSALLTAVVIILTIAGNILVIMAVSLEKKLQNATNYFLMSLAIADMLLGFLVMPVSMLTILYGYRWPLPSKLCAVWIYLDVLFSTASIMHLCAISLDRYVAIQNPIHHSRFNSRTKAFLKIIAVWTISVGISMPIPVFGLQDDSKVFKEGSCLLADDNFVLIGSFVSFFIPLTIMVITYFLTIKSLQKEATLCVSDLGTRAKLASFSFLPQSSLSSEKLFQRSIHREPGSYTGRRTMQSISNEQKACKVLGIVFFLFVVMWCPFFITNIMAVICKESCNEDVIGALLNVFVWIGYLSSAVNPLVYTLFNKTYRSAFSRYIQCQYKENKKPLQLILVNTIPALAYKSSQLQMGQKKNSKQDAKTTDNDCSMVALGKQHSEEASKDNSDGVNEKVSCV
# Procedure, shortened: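 CHO cells stably expressing human HTR2A, plated 18 h, loaded with calcium dye 1 h at 37 C. Agonist mode: compounds added and intracellular calcium fluorescence recorded kinetically for 2 min at 1 sec intervals.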
# [13] = molecular target: Muscarinic acetylcholine receptor M1 (Homo sapiens) (UniProt P11229); assay: Cholinergic receptor muscarinic 1 (CHRM1) small molecule antagonists, cell-based qHTS assay (AID 1963588); further: nearly all actives have a fitted effect of over 40% in size
# Muscarinic acetylcholine receptor M1 (Homo sapiens), sequence (P11229 whole entry, looked up): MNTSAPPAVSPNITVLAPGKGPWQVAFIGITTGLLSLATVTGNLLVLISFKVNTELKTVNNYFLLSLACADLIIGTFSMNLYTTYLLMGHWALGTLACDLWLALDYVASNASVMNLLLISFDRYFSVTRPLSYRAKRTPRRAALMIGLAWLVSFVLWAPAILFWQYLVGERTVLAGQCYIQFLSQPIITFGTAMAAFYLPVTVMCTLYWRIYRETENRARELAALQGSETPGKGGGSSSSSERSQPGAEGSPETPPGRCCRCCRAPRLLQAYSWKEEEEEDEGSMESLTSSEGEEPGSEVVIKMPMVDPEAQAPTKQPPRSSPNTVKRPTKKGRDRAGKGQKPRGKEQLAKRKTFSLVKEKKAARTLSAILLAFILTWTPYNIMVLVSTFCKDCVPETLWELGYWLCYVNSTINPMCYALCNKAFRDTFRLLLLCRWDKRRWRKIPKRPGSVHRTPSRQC
# Procedure, shortened: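 CHRM1-CHO calcium-flux assay, antagonist mode. Cells were seeded 18 h, dye-loaded 1 h at 37 C and given compound for 5 min at RT, then acetylcholine was added at 50nM. FDSS fluorescence was read 3 min; 15 concentrations, three runs.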
# [14] = molecular target: Muscarinic acetylcholine receptor M1 (Homo sapiens) (UniProt P11229); assay: Cholinergic receptor muscarinic 1 (CHRM1) small molecule agonists, cell-based qHTS assay (AID 1963589); further: nearly all actives have a fitted effect of over 35% in size
# Procedure, shortened: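 Agonist-mode qHTS in CHO cells stably carrying human muscarinic M1. Intracellular calcium is tracked by fluorescence every second after compound transfer; each compound runs at 15 concentrations in three independent runs.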
# [15] = cAMP Responsive Elements (CRE) small molecule antagonists, cell-based qHTS assay (AID 1963591; active means well fitted inhibition curve with a large enough effect in the signal ratio in the repeat runs, not every such curve was filed as active; the % refers to the signal ratio)
# Procedure, shortened: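 Antagonist mode: test compounds are co-incubated with the adenylyl cyclase activator NKH477 (0.25 uM final) on CRE-bla HEK293T cells for 3 h at 37 °C, followed by LiveBLAzer substrate loading.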
# [16] = molecular target: D(2) dopamine receptor (Homo sapiens) (UniProt P14416); assay: Dopamine D2 receptor (DRD2) small molecule agonists, cell-based qHTS assay (AID 1963594); further: nearly all actives have a fitted effect of over 35% in size
# D(2) dopamine receptor (Homo sapiens), sequence (P14416 whole entry, looked up): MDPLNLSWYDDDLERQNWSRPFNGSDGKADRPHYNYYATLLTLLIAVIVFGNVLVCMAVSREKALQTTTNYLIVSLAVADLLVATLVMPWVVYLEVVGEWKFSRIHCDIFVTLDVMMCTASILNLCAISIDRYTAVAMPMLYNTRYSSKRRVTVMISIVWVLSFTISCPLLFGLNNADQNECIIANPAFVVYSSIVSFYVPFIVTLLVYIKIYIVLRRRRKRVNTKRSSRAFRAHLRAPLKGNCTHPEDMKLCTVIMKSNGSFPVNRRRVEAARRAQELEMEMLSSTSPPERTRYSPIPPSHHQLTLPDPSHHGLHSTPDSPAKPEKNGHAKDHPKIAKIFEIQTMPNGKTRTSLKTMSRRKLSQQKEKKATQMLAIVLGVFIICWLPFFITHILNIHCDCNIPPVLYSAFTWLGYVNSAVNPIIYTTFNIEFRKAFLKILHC
# Procedure, shortened: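 HEK293 cells stably expressing human DRD2, pre-treated with PDE inhibitor Ro20-1724 (0.1 mM final) and compound 10 min at room temperature, then stimulated with NKH477 (200nM […]) for 30 min. cAMP read by HTRF (665/620 nm).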
# [17] = molecular target: D(2) dopamine receptor (Homo sapiens) (UniProt P14416); assay: Dopamine D2 receptor (DRD2) small molecule antagonists, cell-based qHTS assay (AID 1963595; active means well fitted inhibition curve with a large enough effect in the signal ratio in the repeat runs, with a control signal flat; the % refers to the signal ratio)
# Procedure, shortened: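 Antagonism was scored as restored cAMP in HEK293-DRD2 cells. These cells were stimulated with 200 nM NKH477 and 12 nM quinpirole for 30 min at room temperature, in the presence of 0.1 mM Ro20-1724.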
# [18] = cAMP Responsive Elements (CRE) small molecule agonists, cell-based qHTS assay (AID 1963590)
# Procedure, shortened: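 Agonist mode qHTS in CRE-bla HEK 293T cells: compounds dosed from DMSO for 3 h at 37 C/5% CO2, followed by LiveBLAzer B/G FRET substrate for 2 h at room temperature.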
# [19] = molecular target: Beta-2 adrenergic receptor (Homo sapiens) (UniProt P07550); assay: Adrenergic beta2 receptor (ADRB2) small molecule antagonists, cell-based qHTS assay (AID 1963592); further: series mostly up to about 92 µM; nearly all actives have a fitted effect of over 50% in size
# Beta-2 adrenergic receptor (Homo sapiens), sequence (P07550 whole entry, looked up): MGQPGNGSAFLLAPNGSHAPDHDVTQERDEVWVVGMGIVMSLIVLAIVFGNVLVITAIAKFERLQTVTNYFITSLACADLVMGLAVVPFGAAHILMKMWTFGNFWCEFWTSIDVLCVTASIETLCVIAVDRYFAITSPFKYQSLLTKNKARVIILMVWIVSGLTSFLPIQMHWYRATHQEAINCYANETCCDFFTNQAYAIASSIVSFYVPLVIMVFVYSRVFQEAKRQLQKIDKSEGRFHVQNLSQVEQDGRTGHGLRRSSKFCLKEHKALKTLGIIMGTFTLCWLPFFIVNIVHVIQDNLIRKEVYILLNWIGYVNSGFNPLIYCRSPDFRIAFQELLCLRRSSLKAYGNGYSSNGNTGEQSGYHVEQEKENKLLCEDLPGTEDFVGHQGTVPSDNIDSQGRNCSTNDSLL
# Procedure, shortened: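 Cells (CHO, stable ADRB2 overexpression) incubated 18-20hr at 37C; compounds added from DMSO; agonist mix (1nM isoproterenol, 100uM IBMX, 25uM Ro-20-1724) added; 0.5hr RT; d2-cAMP and anti-cAMP-cryptate added; 1hr RT; 665/615 nm read.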
smiles,measurement,setting,value
CCCCN(CCCC)CCCOC(=O)c1ccc(N)cc1,Potency,[1],inactive
same,Potency,[2],inactive
same,Potency,[3],inactive
same,outcome,[4],inactive
same,outcome,[5],inactive
same,Potency,[6],inactive
same,Potency,[7],inactive
same,Potency,[8],inactive
same,Potency,[9],inactive
same,Potency,[10],inactive
same,Potency,[11],inactive
same,Potency,[12],3.38 µM (active)
same,Potency,[13],inactive
same,Potency,[14],inactive
same,Potency,[15],inactive
same,Potency,[16],inactive
same,Potency,[17],inactive
C[C@@H](O)[C@H](N)C(=O)O,"activity change, negative = cytotoxicity",[1],1.84% [at 19 µM]
same,"activity, positive = activation",[2],1.15% [at 19 µM]
same,activity change,[3],"-1.37% [at 11.8 µM, active compounds read high]"
same,activation,[4],-0.197% [at 15.8 µM]
same,activation,[5],-0.289% [at 11.8 µM]
same,activation,[6],1.89% [at 13.5 µM]
same,activation,[7],3.27% [at 13.6 µM]
same,"activity change, negative = cytotoxicity",[8],12.8% [at 13.5 µM]
same,"activity change, negative = cytotoxicity",[9],-1.12% [at 13.5 µM]
same,"activity change, negative = cytotoxicity",[10],3.28% [at 13.5 µM]
same,activation,[11],-0.75% [at 13.5 µM]
same,activation,[12],1.14% [at 15.9 µM]
same,"activity, negative = inhibition",[13],-1.65% [at 12.6 µM]
same,activation,[14],-0.0423% [at 15.8 µM]
same,activation,[18],-0.0351% [at 19 µM]
same,"activity change, negative = inhibition",[15],5.26% [at 18.9 µM]
same,"activity change, negative = inhibition",[19],2.52% [at 19 µM]
same,activation,[16],17.6% [at 19 µM]
same,"activity change, negative = inhibition",[17],-2.84% [at 18.9 µM]
CC(C)(C)c1nnc(NS(=O)(=O)c2ccccc2)s1,Potency,[1],inactive
same,Potency,[2],inactive
same,Potency,[3],inactive
same,outcome,[4],inactive
same,outcome,[5],inactive
same,Potency,[6],inactive
same,Potency,[7],inactive
same,Potency,[8],inactive
same,Potency,[9],inactive
same,Potency,[10],inactive
same,Potency,[11],inactive
same,Potency,[12],inactive
same,Potency,[13],inactive
same,Potency,[14],inactive
same,Potency,[18],inactive
same,Potency,[15],inactive
same,Potency,[19],inactive
same,Potency,[17],inactive
O=C(O)c1cccc(O)c1,Potency,[1],inactive
same,Potency,[2],inactive
same,Potency,[3],inactive
same,outcome,[4],inactive
same,outcome,[5],inactive
same,Potency,[6],inactive
same,Potency,[7],inactive
same,Potency,[8],inactive
same,Potency,[9],inactive
same,Potency,[10],inactive
same,Potency,[11],inactive
same,Potency,[12],inactive
same,Potency,[13],inactive
same,Potency,[14],inactive
same,Potency,[18],inactive
same,Potency,[15],inactive
same,Potency,[16],inactive
O=C(O)CNCC(=O)O,"activity change, negative = cytotoxicity",[1],0.812% [at 8.39 µM]
same,"activity, positive = activation",[2],-2.08% [at 8.39 µM]
same,activity change,[3],"0.0589% [at 5.22 µM, active compounds read high]"
same,activation,[4],0.594% [at 6.97 µM]
same,activation,[5],0.144% [at 5.23 µM]
same,activation,[6],0.261% [at 5.99 µM]
same,activation,[7],0.304% [at 5.99 µM]
same,"activity change, negative = cytotoxicity",[8],-6.14% [at 5.99 µM]
same,"activity change, negative = cytotoxicity",[9],8.22% [at 5.99 µM]
same,"activity change, negative = cytotoxicity",[10],-13% [at 5.99 µM]
same,activation,[11],0.447% [at 5.99 µM]
same,activation,[12],-1.98% [at 7.02 µM]
same,"activity, negative = inhibition",[13],-11.9% [at 5.58 µM]
same,activation,[14],0.803% [at 6.97 µM]
same,activation,[18],-0.186% [at 8.39 µM]
same,"activity change, negative = inhibition",[15],0.325% [at 8.39 µM]
same,"activity change, negative = inhibition",[19],-7.9% [at 8.39 µM]
same,activation,[16],-0.477% [at 8.39 µM]
O=C(COCCOCCOCC(=O)Nc1c(I)cc(I)c(C(=O)O)c1I)Nc1c(I)cc(I)c(C(=O)O)c1I,Potency,[1],inactive
same,Potency,[2],inactive
same,Potency,[3],inactive
same,outcome,[4],inactive
same,outcome,[5],inactive
same,Potency,[6],inactive
same,Potency,[7],inactive
same,Potency,[8],inactive
same,Potency,[9],inactive
same,Potency,[10],inactive
same,Potency,[11],inactive
same,Potency,[12],inactive
same,Potency,[13],inactive
same,Potency,[14],inactive
same,Potency,[18],inactive
same,Potency,[19],inactive
same,Potency,[17],inactive
COc1ccc(-c2cc(=O)c3c(O)cc(O[C@@H]4O[C@H](CO[C@@H]5O[C@@H](C)[C@H](O)[C@@H](O)[C@H]5O)[C@@H](O)[C@H](O)[C@H]4O)cc3o2)cc1O,Potency,[1],inactive
same,Potency,[2],inactive
same,Potency,[3],inactive
same,outcome,[4],inactive
same,outcome,[5],inactive
same,Potency,[6],inactive
same,Potency,[7],inactive
same,Potency,[8],inactive
same,Potency,[9],inactive
same,Potency,[10],inactive
same,Potency,[11],inactive
same,Potency,[12],inactive
same,Potency,[14],inactive
same,Potency,[18],inactive
same,Potency,[15],inactive
same,Potency,[19],inactive
same,Potency,[16],inactive
same,Potency,[17],inactive
CC(=O)[C@H]1CC[C@H]2[C@@H]3C=CC4=CC(=O)CC[C@@]4(C)[C@@H]3CC[C@]12C,Potency,[1],inactive
same,Potency,[2],inactive
same,Potency,[3],inactive
same,outcome,[4],inactive
same,outcome,[5],inactive
same,Potency,[6],inactive
same,Potency,[7],inactive
same,Potency,[8],inactive
same,Potency,[9],inactive
same,Potency,[10],inactive
same,Potency,[11],inactive
same,Potency,[12],inactive
same,Potency,[14],inactive
same,Potency,[19],inactive
same,Potency,[16],inactive
same,Potency,[17],inactive
Brc1ccc(-c2ccccc2)cc1,Potency,[1],inactive
same,Potency,[2],inactive
same,Potency,[3],inactive
same,outcome,[4],inactive
same,outcome,[5],inactive
same,Potency,[6],inactive
same,Potency,[7],inactive
same,Potency,[8],inactive
same,Potency,[9],inactive
same,Potency,[10],inactive
same,Potency,[11],inactive
same,Potency,[13],inactive
same,Potency,[14],inactive
same,Potency,[18],inactive
same,Potency,[15],inactive
same,Potency,[19],inactive
same,Potency,[16],inactive
